Measured values taken from PubChem BioAssay (Tox21).
Several values for one entry are separate records, joined by “and”; a condition that tells them apart may be missing. Identical values can stand only once. Records with an inconclusive call do not appear. More than one record can exist for a structure, and the calls need not agree. Activity calls are given as the source filed them. Calls follow the shape of the dose curve; as a rule, active = well fitted curve in the direction sought with a large enough effect in the repeat runs; inconclusive = weak or mixed curves; inactive = no such curve, though single readings can be large; an effect the other way counts as inactive or inconclusive.

Assays:
[1] = A CellTox Green Cytotoxicity Assay to monitor cytotoxicity in HEK293 cells - 40 hour (AID 1224871); also: nearly all actives have a fitted effect of over 45% in size; also: potency is read from the fitted curve at half-maximal effect
Summary of the method: (§1)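 Fluorescence intensity, read at 0, 8, 16, 24, 32 and 40 h of compound treatment, reflected dye binding to DNA of dead HEK293 cells; compounds (23 nL, DMSO) were added 5 h after plating cells with reagent.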

[2] = qHTS RealTime-Glo MT Cell Viability Assay in HEK293 cells - 16 hour (AID 1224872); also: top concentration of the series differs between compounds; % is scaled to controls: 0 for no effect and ±100 for the full control effect; nearly all actives have a fitted effect of over 50% in size
Summary of the method: (§2)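 Reads taken at 0, 8, 16, 24, 32 and 40 h from the same wells. HEK293 cells (600/well) carried RealTime-Glo reagents from seeding, with compound added after a 5 h settle at 37 C.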

[3] = qHTS RealTime-Glo MT Cell Viability Assay in HEK293 cells - 40 hour (AID 1224874); settings: RealTime-Glo luminescence; max response: stronger effect = lower value; also: nearly all actives have a fitted effect of over 50% in size; also: potency is read from the fitted curve at half-maximal effect; as to max response: % is scaled to controls: 0 for no effect and ±100 for the full control effect
Summary of the method: (§3)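 Viable HEK293 cells reduce a cell-permeant prosubstrate; the product diffuses out and is consumed by NanoLuc in the medium to give light. Compounds went in after a 5 h incubation and plates were read over the treatment course.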

[4] = A CellTox Green Cytotoxicity Assay to monitor cytotoxicity in HEK293 cells - 24 hour (AID 1224875); also: nearly all actives have a fitted effect of over 45% in size; also: potency is read from the fitted curve at half-maximal effect
Summary of the method: as §1

[5] = A CellTox Green Cytotoxicity Assay to monitor cytotoxicity in HepG2 cells - 16 hour (AID 1224876); also: nearly all actives have a fitted effect of over 45% in size; also: potency is read from the fitted curve at half-maximal effect
Summary of the method: (§4)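 Using 1536-well format, dye-containing HepG2 suspension was seeded, allowed 5 h at 37 C/5% CO2, dosed by pintool with compounds, positive and negative controls, and imaged for fluorescence across 40 h.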

[6] = qHTS RealTime-Glo MT Cell Viability Assay in HepG2 cells - 32 hour (AID 1224877); also: nearly all actives have a fitted effect of over 55% in size; also: potency is read from the fitted curve at half-maximal effect
Summary of the method: (§5)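 HepG2 suspension premixed with RealTime-Glo reagents is plated at 600 cells per well and left 5 h at 37 C/5% CO2. Compounds in DMSO then go in, and bioluminescence reflecting viable cell number is recorded over 40 h.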

[7] = A CellTox Green Cytotoxicity Assay to monitor cytotoxicity in HepG2 cells - 24 hour (AID 1224878); also: nearly all actives have a fitted effect of over 45% in size; also: potency is read from the fitted curve at half-maximal effect; as to Cytotoxicity: % is scaled to controls: 0 for no effect and ±100 for the full control effect
Summary of the method: as §4

[8] = A CellTox Green Cytotoxicity Assay to monitor cytotoxicity in HepG2 cells - 40 hour (AID 1224879); also: nearly all actives have a fitted effect of over 40% in size; also: potency is read from the fitted curve at half-maximal effect
Summary of the method: as §4

[9] = qHTS RealTime-Glo MT Cell Viability Assay in HEK293 cells - 0 hour (AID 1224880)
Summary of the method: as §3

[10] = A CellTox Green Cytotoxicity Assay to monitor cytotoxicity in HepG2 cells - 0 hour (AID 1224882); also: % is scaled to controls: 0 for no effect and ±100 for the full control effect; nearly all actives have a fitted effect of over 35% in size
Summary of the method: as §4

[11] = A CellTox Green Cytotoxicity Assay to monitor cytotoxicity in HepG2 cells - 32 hour (AID 1224883); also: nearly all actives have a fitted effect of over 50% in size; also: potency is read from the fitted curve at half-maximal effect
Summary of the method: as §4

[12] = A CellTox Green Cytotoxicity Assay to monitor cytotoxicity in HEK293 cells - 8 hour (AID 1224884); also: nearly all actives have a fitted effect of over 35% in size; also: potency is read from the fitted curve at half-maximal effect
Summary of the method: as §1

[13] = qHTS RealTime-Glo MT Cell Viability Assay in HepG2 cells - 16 hour (AID 1224885); also: % is scaled to controls: 0 for no effect and ±100 for the full control effect; nearly all actives have a fitted effect of over 50% in size
Summary of the method: as §5

[14] = qHTS RealTime-Glo MT Cell Viability Assay in HEK293 cells - 24 hour (AID 1224886); also: nearly all actives have a fitted effect of over 50% in size; also: potency is read from the fitted curve at half-maximal effect
Summary of the method: as §2

[15] = qHTS RealTime-Glo MT Cell Viability Assay in HEK293 cells - 8 hour (AID 1224887)
Summary of the method: as §3

[16] = A CellTox Green Cytotoxicity Assay to monitor cytotoxicity in HEK293 cells - 16 hour (AID 1224888); also: nearly all actives have a fitted effect of over 35% in size; also: potency is read from the fitted curve at half-maximal effect
Summary of the method: as §1

[17] = qHTS RealTime-Glo MT Cell Viability Assay in HepG2 cells - 0 hour (AID 1224889)
Summary of the method: as §5

[18] = A CellTox Green Cytotoxicity Assay to monitor cytotoxicity in HepG2 cells - 8 hour (AID 1224890)
Summary of the method: as §4

[19] = qHTS RealTime-Glo MT Cell Viability Assay in HepG2 cells - 8 hour (AID 1224873); also: % is scaled to controls: 0 for no effect and ±100 for the full control effect; nearly all actives have a fitted effect of over 55% in size
Summary of the method: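 HepG2 cells (600/well) mixed with RealTime-Glo MT reagent, settled 5 h at 37 C/5% CO2 before compound addition. Nonlytic NanoLuc luminescence from viable-cell prosubstrate reduction read repeatedly during 40 h treatment at 37 C.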

[20] = A CellTox Green Cytotoxicity Assay to monitor cytotoxicity in HEK293 cells - 32 hour (AID 1224881); also: potency is read from the fitted curve at half-maximal effect; nearly all actives have a fitted effect of over 40% in size
Summary of the method: as §1

CC(C)(c1ccccc1)c1ccc(Nc2ccc(C(C)(C)c3ccccc3)cc2)cc1
inactive: Potency [1] | Potency [2] | max response [3] -27.1% and -13.6% | Potency [4] | Potency [5] | Potency [6] | Potency [7] | Potency [8] | Potency [9] | Potency [10] | Potency [11] | Potency [12] | Potency [13] | Potency [14] | Potency [15] | Potency [16] | Potency [17] | Potency [18]

CCCOC(=O)c1cc(O)c(O)c(O)c1
active: Potency [3] 48.7 µM and 38.9 µM
inactive: Potency [1] | Potency [19] | Potency [4] | Potency [5] | Potency [6] | Potency [7] | Potency [8] | Potency [9] | Potency [10] | Potency [11] | Potency [12] | Potency [13] | Potency [16] | Potency [17] | Potency [18]

N[C@@H]1CONC1=O
inactive: Potency [1] | Potency [2] | Potency [19] | Potency [4] | Potency [9] | Potency [12] | Potency [14] | Potency [15] | Potency [16] | Potency [17]

Clc1ccc2c(c1)C(N1CCNCC1)=Nc1ccccc1O2
active: Potency [1] 26.8 µM | Potency [3] 43.6 µM and 23.9 µM | Potency [5] 54.9 µM | Potency [6] 54.9 µM | Potency [7] 54.9 µM and 26.8 µM | Potency [8] 49 µM and 26.8 µM | Potency [11] 49 µM and 26.8 µM | Potency [14] 43.6 µM and 26.8 µM
inactive: Potency [19] | Potency [9] | Potency [10] | Potency [12] | Potency [15] | Potency [18]

CCC(=O)/C=C/C1C(C)=CCCC1(C)C (configuration not stated)
inactive: Potency [2] | Potency [19] | max response [3] -21.5% and 0.0714% | Potency [5] | Potency [6] | Potency [8] | Potency [9] | Potency [10] | Potency [11] | Potency [13] | Potency [14] | Potency [15] | Potency [18]
49.1 µM (active) and inactive: Potency [1]
39 µM (active) and inactive: Potency [12]

Cc1scc2c1N(C(=O)CN1CCN(C)CC1)c1ccccc1NC2=O
inactive: Potency [1] | Potency [2] | Potency [19] | max response [3] 1.2% | Potency [4] | Potency [5] | Potency [8] | Potency [9] | Potency [10] | Potency [11] | Potency [12] | Potency [13] | Potency [14] | Potency [15] | Potency [16] | Potency [17] | Potency [18]

CCCCC(CC)COC(=O)CC(C(=O)OCC(CC)CCCC)S(=O)(=O)O (configuration not stated)
active: Potency [1] 24.5 µM | Potency [4] 21.9 µM | Potency [5] 33.4 µM and 38.9 µM | Potency [7] 42 µM and 38.9 µM | Potency [8] 42 µM and 43.6 µM | Potency [20] 21.9 µM | Potency [11] 42 µM and 43.6 µM | Potency [12] 13.8 µM | Potency [16] 19.5 µM
inactive: Potency [19] | Potency [6] | Potency [9] | Potency [10] | Potency [13] | Potency [17] | Potency [18]
